Consider 40 sequences from the OligoGym collection.
Further: reference of the scale not given here.

The first experiment addresses CHCHD8. Put plainly: pooled miR-30 sensor sort-seq; sequence = guide strand. To be noted: shRNA.
TTCTTCACCCGTTGGGTCCAGG had a sensor-assay potency score (higher = more potent) of -0.933. Same read-out and setting: next, TCATGCAATCCTTGAACGCCTG: -0.766; TCGTCTTTCTTCACCCGTTGGG: -0.227; TTCTTGCCTCCTCTGCAGCTCC: -1.23. On to TATGACAGCTGTTTGTGCCAGT, for which the sensor-assay potency score (higher = more potent) is 0.271. On the same count and under the same terms, next, TTGTTCTTGCCTCCTCTGCAGC: -1.04. On the same count and under the same terms, next, TCTTCCTCTATAATCTTGCTGG: -0.27; TTCCTCTATAATCTTGCTGGGT: -1.07; TCATCGTCTTTCTTCACCCGTT: -0.24. On the same count and under the same terms, next, TTGCCTCCTCTGCAGCTCCTCT: -1.69; TTGCCGCCAGTCCTGGTGCTGG: -1.88.

In another experiment the target is CHD2. Described as above. As to conditions: shRNA.
On to TTGATTGTTGGACCTCTCCTTT, for which the sensor-assay potency score (higher = more potent) is -0.473.

TAAGCCTTGATGAACCTTCGGA gave a sensor-assay potency score (higher = more potent) of 0.0623. The same measure, in the same setting: next, TTGTTTTCCAGGATCGTCCGGC: -0.196; TAAACTGTGATAGAAGTTCATC: -0.983; TTATCTGTGTGGAAAGAGCGGT: -0.167. Still for that read-out and setting: the figure for TTTAAAGCTACAAATCGTGGTC is 0.518; for TTCTTCTAGCTCCTTCTGCCGC it is -0.813. Still for that read-out and setting: the figure for TGCATTGCTGACACACAGCTGT is -0.311; for TTTCTTATGAGCCATCTTGTAT it is -1.08; for TTTCATTGGACTTTTTTCCAAG it is -0.762. TTCTTCACATCAGCTATCCGTT showed a sensor-assay potency score (higher = more potent) of -0.528. The same measure, in the same setting: next, TATTACTCTTTCTACTATCTGA: 0.18; TAGCACCTTATGAAGACTCTGG: -0.21. The same measure, in the same setting: next, TGACACTTCATTCTCTCTCGTT: -0.0754; TTTTGCACCAGGAATGAGCTAG: 0.429. Sequence ATAAATTTCTTCTAGCTCCTTC came in with a sensor-assay potency score (higher = more potent) of 1.15. On the same count and under the same terms, the figure for TTCAACAAGTAATCCGCTCGGG is 0.35. Same read-out and setting: next, TTATAAGCCTTGATGAACCTTC: 0.197. Same read-out and setting: next, TTCTTCTTGAGACCTTTTCTTA: -0.844; TTCCTTAATATTAAATCGCGAT: -0.656; TTTATCTGTCTCCACCGGCAGA: -1.04.

TCAACAAGTAATCCGCTCGGGT displayed a sensor-assay potency score (higher = more potent) of -0.663. In turn, TTGCACTTGTTGACACTTCATT returned a sensor-assay potency score (higher = more potent) of -0.8.

The target in the next experiment is CHEK1. The experiment is described as above. As to conditions: shRNA.
For TTTGTCTGCATCCAATTTGGTA, the sensor-assay potency score (higher = more potent) was -0.969. The same measure, in the same setting: next, TTTTCTTCACTAGAAGCACTGT: 0.254; TAAAGTACCACACATCTTGTTC: -0.726. Still for that read-out and setting: the figure for TTTATTGATACAGATCTCTTTC is 0.115; for TAGCAGCACTATATTCACCAGG it is -0.884.

For the sequence TTTCCAGTCAGAATACTCCTGA, the sensor-assay potency score (higher = more potent) is -0.0829.
